Data on nine molecules can be found in PubChem BioAssay AID624312 (National Center for Advancing Translational Sciences (NCATS), 2012).

Each structure is given as a SMILES string. Records with an inconclusive call do not appear. Activity calls are given as the source filed them. Calls come from the whole dose curve; as a rule, active = well fitted inhibition curve with a large enough effect; inconclusive = small, poorly fitted or top-dose-only effect; inactive = no such curve, though single readings can be large or run the other way.

Chain of Peptidyl-prolyl cis-trans isomerase NIMA-interacting 1 (Homo sapiens) (Q13526 whole entry, looked up, the tested form may be a part): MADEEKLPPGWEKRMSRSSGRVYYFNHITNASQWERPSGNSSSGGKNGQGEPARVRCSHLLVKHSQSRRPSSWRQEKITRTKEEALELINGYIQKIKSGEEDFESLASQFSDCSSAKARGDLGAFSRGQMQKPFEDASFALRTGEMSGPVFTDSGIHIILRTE

The assay deals with Peptidyl-prolyl cis-trans isomerase NIMA-interacting 1 (Homo sapiens) (UniProt Q13526). Put plainly: qHTS Assay to Find Inhibitors of Pin1: Hit Validation using Tamra Binding. To be noted: Pin1 Tamra-peptide displacement, fluorescence polarization, 10 min; series mostly up to 57.5 µM; activity change, negative = inhibition: at the top concentration. From the text:
The unique chemical properties of Pro allow for the adoption of two completely distinct amide bond conformations (cis and trans). Peptidyl-prolyl cis/trans isomerases (PPIases) are evolutionary conserved enzymes that catalyze cis/trans isomerization of peptidyl-prolyl peptide bonds. Distinct from all other PPIases such as cyclophilins and FK506-binding proteins (FKBPs), Pin1 binds a subset of phos.Ser/Thr-Pro-containing proteins using its protein-targeting WW domain and isomerizes only specific phos.Ser/Thr-Pro bonds, which cannot be effectively catalyzed by other known PPIases. Pin1-catalyzed conformational regulation can control a spectrum of activities of many key regulators in diverse cellular processes such as cell growth, genotoxic and other stress responses, immune response, germ cell development, neuronal differentiation and survival. Pin1 has emerged as a novel molecular timer that modulates its multiple targets at various steps of a given cellular process to synergistically control the amplitude and duration of a cellular response or process. Importantly, Pin1 is tightly regulated by multiple levels and its deregulation has an important role in a growing number of pathological conditions, including cancer, Alzheimer's disease, aging, asthma and microbial infection, providing a potentially new therapeutic option. The goal of this screen is to find small-molecule inhibitors of Pin1 using a fluorescence polarization competition assay.In the primary screen, a HiFluor-488-labeled peptide binds to the active site of Pin1 and can be displaced by compounds. Compounds were screened as a concentration-titration series that ranged from 57 uM to 0.7 nM. To validate the hits using a different read-out, this Tamra binding assays was used against all the hits identified from the primary screen. NIH Molecular Libraries Probe Production Network [MLPCN] NIH Chemical Genomics Center [NCGC] MLPCN Grant: R03 DA031663 PI Name: Dr. Kun Ping Lu, Beth Israel Deaconess Medical Center
Briefly, 2 uL of Pin1 (all columns but column 3, which just receives buffer and serves as negative control) are dispensed into Greiner black solid bottom 1536-well assay plates. Compounds are then transferred via Kalypsys pin tool equipped with 1536-pin array (10 nl slotted pins, V&P Scientific, San Diego, CA). Following addition of compound, 2 uL of Tamra-probe in buffer (all columns) is added to initiate the binding reaction. The plates are then incubated at room temperature for 10 minutes. Finally, plates are transferred to a ViewLux high-throughput CCD imager (PerkinElmer), wherein end-point measurements of fluorescence polarization are acquired. All reagents are diluted in an assay buffer consisting of 10 mM Hepes, 10 mM NaCl, 1 mM DTT, 1% glycerol and 0.01% Tween-20.
Regarding `COc1ccccc1Nc1ccc2c(O)cc(S(=O)(=O)O)cc2c1`, the Potency is 7.57 µM (active).

Take `O=S(=O)(O)c1cc(O)c2cc(Nc3ccccc3)ccc2c1`: the Potency was 12 µM (active).

Consider `Cc1ccc2nc(-c3ccc(N=Nc4cc(S(=O)(=O)O)c5ccccc5c4O)cc3)sc2c1S(=O)(=O)O`, for which the “activity change, negative = inhibition” value was 282% (inactive).

For `CC(=O)Nc1ccc(Nc2c3c4c(cccc4n(C)c2=O)C(=O)c2ccccc2-3)cc1`, the “activity change, negative = inhibition” value was -17.4% (inactive).

For `CCCCCC(=O)Nc1cc(S(=O)(=O)O)cc2cc(S(=O)(=O)O)cc(O)c12`, the Potency is 2.39 µM (active).

Turning to `O=S(=O)(O)c1ccc(O)c2cc(Nc3ccccc3)ccc12`, the Potency is 3.01 µM (active).

With `Nc1ccc2cccc(O)c2c1`, the Potency was 26.9 µM (active).

For `O=S(=O)(Nc1cc(Sc2ncn[nH]2)c(O)c2ccccc12)c1ccccc1`, the “activity change, negative = inhibition” value was 0.852% (inactive).

`COc1ccc(S(=O)(=O)Nc2cc(Sc3ncn[nH]3)c(O)c3ccccc23)cc1`: the “activity change, negative = inhibition” value was -5.86% (inactive).
